# Bioassay records from PubChem.
# Hits are enriched below; roughly 7.3% of the tested compounds scored in any of these assays.
# HCV inhibitor: qHTS Assay for Inhibitors of Hepatitis C Virus (HCV); Huh7.5.1 HCVcc-Cre infection, luciferase reporter, 44 h; Potency, µM (top dose mostly 41.8 µM), inactives show at the top dose activity change, negative = inhibition, hits mostly inhibitors; 340,000 compounds, 3.4% hits; active means well fitted inhibition curve with a large enough effect; inconclusive means small, poorly fitted or top-dose-only effect, or another doubt; inactive means no such curve, though single readings can be large or run the other way; further: potency means the concentration at half of the fitted maximal effect
#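 Whole-lifecycle infectious HCVcc-Cre system; cells 1,000/well, compound then virus (~0.5 moi) added 4 h after plating, 44 h culture. Luciferase read 15 sec following 15 min substrate incubation, room temp.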
# VACV mCherry inh: qHTS for Stage-Specific Inhibitors of Vaccinia Orthopoxvirus: mCherry Reporter Primary qHTS | AID 720579, 2013 | Vaccinia virus mCherry reporter infection, fluorescence | 310,000 compounds, 0.63% hits | Potency, µM (highest dose often 36.5 µM), for inactives: at the top dose activity change, negative = inhibition, actives largely listed as inhibitors; calls by dose curve; tested in A549 cells; further: potency means the concentration at half of the fitted maximal effect; nearly all actives have a fitted effect of over 35% in size
# HCMV antiviral: qHTS Assay for inhibitors of the human cytomegalovirus (HCMV); HFF cells, HCMV-luciferase reporter, 72 h; stronger effect = lower value; activity change, negative = inhibition, % at 57.5 µM; 410,000 compounds, 4.5% hits; AID 1259415, 2018; in the data active means activity change below about -60%; inconclusive means no clear call, values can overlap the other calls; inactive means above about -39%
#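 After 16 h attachment at 37C, HFF cells received test compound and HCMV-luciferase (1 PFU/cell); reporter luminescence read 72 h later, data normalized against buffer-only and known inhibitor Salinomycin.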
# Vaccinia Venus: qHTS for Stage-Specific Inhibitors of Vaccinia Orthopoxvirus: Venus Reporter Primary qHTS; Vaccinia virus Venus reporter expression, fluorescence; Potency, µM (titrated, usually from 36.5 µM), for the others: at the top dose activity change, negative = inhibition, most hits filed as inhibitors; AID 720580, 2013; 330,000 compounds, 0.46% hits; calls by dose curve; tested in A549 cells; further: potency means the concentration at half of the fitted maximal effect; nearly all actives have a fitted effect of over 30% in size
# FMDV antiviral: High Throughput Screening for Foot and Mouth Disease Virus Antivirals. FMDV antiviral cell-based qHTS. 410,000 compounds, 1.2% hits. AID 1159524, 2015. Potency, µM (top dose mostly 57.9 µM), for the others: at the highest dose activity change, negative = inhibition, usual class: inhibitors; calls by dose curve; tested in HEK293T cells; further: read-out not given here; potency means the concentration at half of the fitted maximal effect; nearly all actives have a fitted effect of over 45% in size
# The depositor's hits bear a star; i = inactive; ? = inconclusive; / = not tested or not shown; ! = not confirmed by another sample; [ ] = remark or other dose. On the % scale 0 is the no-effect control and ±100 the full control effect.
SMILES,HCV inhibitor,VACV mCherry inh,HCMV antiviral,Vaccinia Venus,FMDV antiviral
O=C(NCCc1ccccn1)C1CC12CCN(C(=O)c1cccc(C(F)(F)F)c1)CC2 (stereo not drawn),/,-12%,/,-5%,-4%
O=S(=O)(c1cccs1)N1CCN(c2ccnc3cc(Cl)ccc23)CC1,?,?,-60*,?,?
CCc1ccc(/C=N/NC(=O)c2cc(C3CC3)nc3ccc(Br)cc23)s1,22µM*,?,-63*,?,0%
Cc1noc(C)c1-c1nccc(N(C)C)n1,/,/,/,/,-6%
Cc1cc(=O)n2c3c(c4c(cc13)c(CN(C)C)cc(=O)n4C)OC2,?,13%,-72*,-6%,6%
Cc1cc(NC(=O)c2cnn3c(C(F)(F)F)cc(-c4ccccc4)nc23)no1,7.1µM*,-10%,-37,-4%,/
CSc1ccc(CN2CCC2(C)C(=O)Nc2cccc(Oc3ccccc3)c2)cc1 (stereo not drawn),/,-13%,-24,-10%,-21%
C=CCn1c(C)cc(C(=O)CSc2nc3ccccc3[nH]2)c1C,6.3µM*,/,-92*,/,-85%
O=C(CCc1c[nH]c2ccccc12)N1CCN(c2ccc(O)cc2)CC1,?,?,-65*,?,17%
Cc1ccsc1C(=O)OC(C)C(=O)Nc1ccc(Cl)cn1 (stereo not drawn),3%,-18%,25,-14%,2%
COc1ccc(CNc2nc3ccccc3s2)cc1OC,11µM*,i,63,-1%,-15%
O=C(c1ccc2c(c1)N(Cc1ccc(F)cc1)C(=O)c1ccccc1S2(=O)=O)N1CCC(Cc2ccccc2)CC1,/,-20%,-64*,-10%,?
CCCNC(=O)CCn1nc(-c2ccc(C)cc2)c2ccccc2c1=O,-18%,-24%,-65*!,-17%,8%
O=C(Nc1ccccc1F)c1nc(SCc2ccccc2F)ncc1Cl,/,-1%,-10,-9%,-19%
COC(=O)c1cc(CSc2nnc(-c3ccccc3)c(-c3ccccc3)n2)oc1C,25µM*,/,-9,-6%,-16%
COc1ccccc1C1N(c2ccc(Cl)cc2)C(=O)C2CCCN21 (stereo not drawn),-19%,/,-75*,/,-15%
COCc1c(C(=O)N2CCN(c3ccccc3O)CC2)cnn1-c1nccc(-c2cccs2)n1,/,-14%,/,-14%,-17%
O=C(Nc1ccc(Oc2cccc3ccccc23)cc1)c1ccco1,?,/,-68*,-19%,0%
CCOC(=O)c1c(-c2ccccc2)csc1NC(=O)/C(C#N)=C/c1ccc(OC)c(OC)c1,-2%,-14%,28,0%,0%
O=C1CC[C@]2(O)C3Cc4ccc(O)c5c4C2(CCN3CC2CC2)C1O5 (stereo partly drawn),/,-16%,/,-4%,-10%
CN(C)CC(C)(O)c1ccc2c(c1)CN(Cc1cnn(-c3ccccc3)c1)CCO2 (stereo not drawn),/,-13%,/,13%,-7%
O=C(NCC(c1ccco1)S(=O)(=O)c1cccs1)c1ccccc1F (stereo not drawn),/,-12%,71,-10%,14%
COc1cccc(CN(C)C(=O)CNC(=O)c2sc3ccccc3c2Cl)c1OC,?,-13%,-35,-26%,40µM*
COc1ccc(CNC(=O)c2cc(-c3ccc(OC)c(OC)c3)nc3n[nH]c(-c4ccc(C)cc4)c23)cc1,/,?,-97*,-23%,-19%
NCCOc1ccc(C23CC4CC(CC(C4)C2)C3)cc1,?,/,-85*,/,?
SMILES,HCV inhibitor,VACV mCherry inh,HCMV antiviral,Vaccinia Venus,FMDV antiviral
CCOc1cc(/C=C\c2[nH]c(=O)[nH]c(=O)c2[N+](=O)[O-])ccc1OC(C)CC (stereo not drawn),-11%,/,-97*,/,8.9µM*
NNc1nc2sc3c(c2c(=O)n1Cc1ccccc1)CCC3,?,-1%[7.34 µM],3,-16%[7.34 µM],0%
O=c1[nH]cnc2c1[nH]c(=S)n2C1O[C@@H](CO)[C@H](O)[C@@H]1O (stereo partly drawn),/,34%,/,-6%,/
CC(=O)c1ccc(NC(=O)C[n+]2ccc(N(C)C)cc2)cc1,-9%,-30%,-26,-4%,-19%
CN(C)c1ccc(/C=C/c2ccc3ccccc3[n+]2[O-])cc1,/,-8%,/,i,/
CCOC(=O)c1c(C)[nH]c(C)c1S(=O)(=O)N1CCC(C(=O)N2CCN(c3cccc(C)c3)C(C)C2)CC1 (stereo not drawn),/,?,-95*,?,-27%
COc1ccc(F)cc1S(=O)(=O)NC1CCCC1,?,0%,/,1%,54%
O=C(CCCc1c[nH]c2ccccc12)N1CCN(S(=O)(=O)c2cccs2)CC1,13µM*,/,-7,/,25µM*
COc1ccc(NC(=O)COC(=O)c2cc(OC)c(OC)cc2NC(=O)c2ccco2)cc1OC,-23%,/,-66*,/,-8%
COC(=O)CN1C(=O)CSc2ccc(S(=O)(=O)Nc3ccc(F)c(Cl)c3)cc21,/,-8%,-7,-4%,59%
COc1cc(-c2cnc3c(NC=O)cc(-c4ccccc4)cn23)cc(OC)c1OC,/,-23%,?,?,?
CCOc1ccc(-c2ccc(/C=C3/C(=N)N4C=CSC4=NC3=O)o2)c([N+](=O)[O-])c1,11µM*,i,18,-3%,?
COc1cccc(-c2c(NC(=O)c3ccco3)oc3ccc(Cl)cc3c2=O)c1,7%,-28%,-29,-15%,-15%
COc1ccccc1NC(=O)c1ccccc1C(=O)Nc1ccccc1OC,8%,-12%,-11,-15%,0%
Cc1cccc(-n2ncc3c(NNC(=O)c4ccccc4Cl)ncnc32)c1,/,-14%,-35,0%,-17%
CCOc1ccc(/C=N/NC(=O)c2[nH]ncc2Br)c(O)c1,22µM*,1.3µM*,-101*,?,-39%
COc1ccc(CCNCc2ccccc2F)cc1OC,15%,/,5,-8%,-7%
CCN(CC)c1ccc(-c2n[nH]c(=S)n2-c2ccccc2)cc1,11µM*,-18%,67,?,?
Cc1nn(Cc2ccccc2Cl)c(C)c1C(=O)Nc1nnc(C2CC2)s1,-13%,?,-90*,-13%,-14%
CC(C)(OC(=O)c1ccc(F)cc1)c1cc2ccccc2c(=O)o1,?,i,16,-11%,13%
Cc1c(Br)cc(C(=O)N2CCN(CCO)CC2)c(C)c1C,20%,/,-101*,/,0%
Cc1ccc2[nH]c(=O)c(CN(Cc3ccco3)S(=O)(=O)c3c(C)ccc4nsnc34)cc2c1,7.1µM*!,-2%,-3,-22%,/
Oc1ccccc1/C=N/NC(=S)NC1CC2C=CC1C2 (stereo not drawn),-24%,-25%[7.34 µM],?,-13%[7.34 µM],67%
CCOC(=O)Cn1c(-c2ccccc2)nc2ccccc2c1=O,5%,-9%,-95*,-16%,-6%
